Assay outcomes from PubChem.
Most compounds without a hit are left out; they make up all but 1.3% or so of the library.
PME-1 primary: PME-1 inhibitors via competitive probe labeling, primary screen, biochemical, fluorescence polarization, FP-Rh probe, HTS. 320,000 tested, 0.53% active. recombinant PME-1. Protein phosphatase methylesterase 1 (Homo sapiens), Q9Y570. AID 2130, 2009. inhibition, % at 5.9 µM;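 active = inhibition above the campaign mean of all compounds plus 3 SD, cut at about 26% in these data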;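 also: competitive labeling of PME-1 active site by serine hydrolase directed probe; inhibitors block probe labeling so polarization falls and inhibition rises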
Target sequence (Q9Y570 whole entry, looked up): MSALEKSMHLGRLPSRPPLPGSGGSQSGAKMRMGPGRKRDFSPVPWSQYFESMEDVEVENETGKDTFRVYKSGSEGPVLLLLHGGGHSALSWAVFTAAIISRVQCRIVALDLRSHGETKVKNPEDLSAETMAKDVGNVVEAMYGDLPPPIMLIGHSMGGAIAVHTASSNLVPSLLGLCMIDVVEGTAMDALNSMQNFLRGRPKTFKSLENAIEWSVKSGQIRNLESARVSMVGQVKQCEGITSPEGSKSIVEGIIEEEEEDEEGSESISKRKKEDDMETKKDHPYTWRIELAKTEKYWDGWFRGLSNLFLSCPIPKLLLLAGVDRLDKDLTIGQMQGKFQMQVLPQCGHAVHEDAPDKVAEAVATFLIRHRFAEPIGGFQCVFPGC
PREPL inhibitor: PREPL enzyme inhibitors, primary screen, biochemical, fluorescence polarization; inhibition, % at 5.96 µM; AID 2751, 2010; 320,000 tested, 0.68% active; Prolyl endopeptidase-like (Homo sapiens), Q4J6C6; recombinant PREPL, fluorescence polarization activity-based probe
LYPLA1 inh: LYPLA1 inhibitors, primary screen, counter-screen for PME1 inhibitor project, biochemical, fluorescence polarization, FP-Rh probe ABPP | recombinant LYPLA1 | 320,000 tested, 0.16% active | AID 2174, 2009 | inhibition, % at 5.9 µM;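 active = inhibition above the mean of all tested compounds plus 3 SD, set per campaign, cut at about 14% in these data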;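 also: inhibitors block serine hydrolase probe labeling of LYPLA1 so polarization falls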
Fam108B inh: mouse Fam108B serine hydrolase inhibitors, primary screen, counter-screen for RBBP9 inhibitor project, biochemical, fluorescence polarization; recombinant Fam108B, FP-Rh probe fluorescence polarization; inhibition, % at 9.51 µM; 300,000 tested, 0.33% active; AID 1947, 2009;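 active = inhibition above the screen mean inhibition plus 3 SD, computed separately per campaign, cut at about 18% in these data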;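 also: inhibitors lower polarization as less probe binds the enzyme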
LYPLA2 inh: LYPLA2 inhibitors, primary screen, counter-screen for PME1 inhibitor project, biochemical, fluorescence polarization, FP-Rh probe ABPP | inhibition, % at 5.9 µM | AID 2177, 2009 | 320,000 tested, 0.38% active | recombinant LYPLA2 | Acyl-protein thioesterase 2 (Homo sapiens), O95372;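 active = inhibition above the screen-wide mean plus 3 SD, limit set per campaign, cut at about 26% in these data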
Target sequence (O95372 whole entry, looked up): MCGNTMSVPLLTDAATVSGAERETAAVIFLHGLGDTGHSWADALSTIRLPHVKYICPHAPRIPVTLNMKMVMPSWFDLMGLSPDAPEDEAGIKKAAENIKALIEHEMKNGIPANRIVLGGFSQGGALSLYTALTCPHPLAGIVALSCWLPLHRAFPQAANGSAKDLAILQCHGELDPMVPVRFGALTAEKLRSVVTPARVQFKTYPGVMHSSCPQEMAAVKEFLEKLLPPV
PREPL inh cf: human PREPL enzyme inhibitors, confirmation, biochemical, fluorescence polarization | 2,000 tested, 67% active | recombinant PREPL, fluorescence polarization activity probe | inhibition, % at 5.96 µM | AID 2803, 2010 | shares compounds with PREPL inhibitor
Of the large screens only hits and unclear results are named; the others gave an inactive call (follow-up assays come after a bar, where shown). Rule as the data show it, unless noted: active = inhibition above about 43%; inactive = the rest.

CC(C)(C)c1ccc(S(=O)(=O)/N=C2\C=C(NS(=O)(=O)c3ccccc3)C(=O)c3ccccc32)cc1	none
Nc1c(C(=O)NCc2ccccc2)c2nc3ccccc3nc2n1CCCN1CCOCC1	PREPL inhibitor 44.6 | PREPL inh cf inactive
CCCCN1C(=N)N([C@@H](C)CN2CCC[C@H]2CN2C(N)=NC[C@H]2C(C)C)C[C@H]1[C@H](C)CC	none (no result: PME-1 primary, LYPLA1 inh, Fam108B inh, LYPLA2 inh)
Oc1ccc(Br)cc1CNc1cccc2cccnc12	none
Cc1c(Cl)c([N+](=O)[O-])nn1CCCC(=O)Nc1cccc(Cl)c1Cl	PREPL inhibitor 47 | PREPL inh cf inactive
Cc1c(CCOC(=O)c2ccc([N+](=O)[O-])cc2)sc[n+]1CC(=O)c1ccccc1	PREPL inhibitor 63 | PREPL inh cf inactive
COc1cc(NC(=O)CN2CCN(c3ccccc3F)CC2)c(C)cc1[N+](=O)[O-]	PREPL inhibitor 54.5 | PREPL inh cf 69.0
CC(C)(C)c1ccc(OCCC(=O)Nc2ccc(N3CCOCC3)cc2N2CCOCC2)cc1	PREPL inhibitor 49.3 | PREPL inh cf inactive
COC(=O)N/N=C/c1ccc(-c2ccc(Cl)cc2Cl)o1	none
CC1CCN(CCCN2C(=O)C3C(C(=O)Nc4ccc(Cl)cc4)C4C=CC3(O4)C2C(=O)NC2CCCCC2)CC1 (stereo not drawn)	none
CC(C)[C@H](NC(=O)c1ccc(C(C)(C)C)cc1)C(=O)N1CCN(Cc2ccc3c(c2)OCO3)CC1	none (no result: PME-1 primary, LYPLA1 inh, Fam108B inh, LYPLA2 inh)
COc1ccc(CSc2ccc(-c3nc4ccccn4c3NCc3ccccc3)cc2OC)cc1	PREPL inhibitor 49.3 | PREPL inh cf inactive
Oc1c(CN2CCOCC2)cc(COCc2ccccc2)c2cccnc12	PREPL inhibitor 56 | PREPL inh cf 65
CCN(CC)C(=O)CC(c1cc(OC)c(OC)c(OC)c1)c1c(O)cc(OC)cc1OC (stereo not drawn)	none
CCC(=O)N1CCN(c2ccc(NC(=S)NC(=O)COc3ccccc3)cc2)CC1	none
CCN1C(=O)N(C)[C@@H](c2ccccc2)C(C(C)=O)=C1C	none
CC[C@@H](C)[C@@H]1CN([C@@H](CN2CCC[C@H]2CN2C(N)=NC[C@@H]2Cc2ccccc2)C(C)C)C(=N)N1CCCC1CCCC1	PREPL inhibitor 55.7 (no result: PME-1 primary, LYPLA1 inh, Fam108B inh, LYPLA2 inh) | PREPL inh cf 50.2
O=C(Oc1ccc2ccc(=O)oc2c1)c1ccco1	none
COc1cc(OC)cc(OC(=O)C2CCN(S(=O)(=O)c3ccc(OC)c(OC)c3)CC2)c1	none
C(=N\Nc1nc2ccccc2[nH]1)/c1c[nH]c2ccccc12	PREPL inhibitor 49 | PREPL inh cf 54
COc1ccc(CNC(=O)c2c(N)n(CCCN3CCOCC3)c3nc4ccccc4nc23)cc1	PREPL inhibitor 69.5 | PREPL inh cf 50.3
CCN(CC)CCC(c1cc(OC)c(OC)c(OC)c1)c1c(O)cc(OC)cc1OC (stereo not drawn)	PREPL inhibitor 45 | PREPL inh cf 47
COc1ccc(OC(C)C(=O)NC2CCCCCC2)cc1 (stereo not drawn)	none
COc1ccc(C(=O)Nc2cccc([N+](=O)[O-])c2)cc1Br	none
CC12CCC(C(=O)N3CCCCC3)([C@H](Br)C1=O)C2(C)C (stereo partly drawn)	none
COc1ccccc1NC(=O)COc1ccc(Br)cc1CNCCCN1CCOCC1	none
CC[C@@H](C)[C@@H]1CN([C@@H](CN2CCC[C@H]2CN2C(N)=NC[C@H]2C(C)C)C(C)C)C(=N)N1CCCC1CCCC1	PREPL inhibitor 54.2 (no result: PME-1 primary, LYPLA1 inh, Fam108B inh, LYPLA2 inh) | PREPL inh cf 50.3
CCN(CC)S(=O)(=O)c1ccc(N2CCOCC2)c(NC(=O)c2ccc(=O)[nH]c2)c1	none (no result: PME-1 primary, LYPLA1 inh, Fam108B inh, LYPLA2 inh)
Cc1cc[n+](CC(=O)c2cccc([N+](=O)[O-])c2)c2ccccc12	PREPL inhibitor 45 | PREPL inh cf inactive
c1ccc(-c2nc3ccccn3c2NC2CCCC2)nc1	PREPL inhibitor 62.8 | PREPL inh cf 64.9
N#C/C(=C\c1cccs1)c1nc2ccccc2[nH]1	none
Fc1cccc(CCN2CCNC[C@@H]2CC2CCCCC2)c1	PREPL inhibitor 43.8 (no result: Fam108B inh) | PREPL inh cf inactive
O=C(NC1CC1)C1=C[C@@H](c2ccc(C(F)(F)F)cc2)C[C@@H](OCc2ccc(CO)cc2)O1	PREPL inhibitor 47 | PREPL inh cf inactive
CCC(=O)N1CCN(c2ccc(NC(=O)COc3ccc(CC)cc3)cc2)CC1	PREPL inhibitor 44.7 | PREPL inh cf 47.6
CN1CCN(C(=O)C2=C[C@@H](c3ccc(C(F)(F)F)cc3)C[C@@H](OCCCCO)O2)CC1	PREPL inhibitor 45 | PREPL inh cf 54
CC1(/[N+]([O-])=C\c2ccccc2F)CCCCC1=O (stereo not drawn)	none
CC(C)Sc1nc2ncnc(N)c2[nH]1	none
CCOC(=O)CNc1ccc(OC(F)(F)F)cc1	none
CCOC(=O)NC(=O)/C(C#N)=C\Nc1ccc(Cl)cc1Cl	none
COc1cccc2c1Oc1ncccc1N(C(=O)CCC(=O)NCc1cccc(C)c1)C2	none
COc1ccc(CCNC(=O)c2cc3c(=O)n4cccc(C)c4nc3n(CCCN3CCOCC3)c2=N)cc1	PREPL inhibitor 53.4 | PREPL inh cf 56.4
CCOc1nc(-c2ccccc2)ncc1Oc1ccccc1	none
C=CCn1c(N2CCN(c3ccc(OC)cc3)CC2)nc2c1c(=O)[nH]c(=O)n2C	PREPL inhibitor 48.6 | PREPL inh cf inactive
C(=N\Nc1nc2ccccc2[nH]1)/c1cccc2cccnc12	PME-1 primary 52, PREPL inhibitor 63 | PREPL inh cf 53
N#Cc1ncc(Cc2ccccc2)nc1C#N	PREPL inhibitor 52.1 | PREPL inh cf inactive
O=C(C1=C[C@@H](c2ccc(C(F)(F)F)cc2)C[C@@H](OCc2ccc(CO)cc2)O1)N1CCOCC1	PREPL inhibitor 55 | PREPL inh cf 48
O=C(NC1CCCC1)c1sc(=S)n2c1[nH]c(=O)c1ccccc12	none
Cc1[nH]c2ccccc2c1C(c1ccncc1)N1CCN(c2ccccn2)CC1 (stereo not drawn)	PREPL inhibitor active | PREPL inh cf inactive
COc1ccc(C(CNC(=O)c2ccc3c(c2)OCCO3)N(C)C)cc1 (stereo not drawn)	none
CC(C)CC(C(=O)NC(C)(C)C)N(Cc1cccs1)C(=O)c1snc(C(N)=O)c1N (stereo not drawn)	none
CN(C)c1ccc(/C=N/N2CCN(c3ccccn3)CC2)cc1	none
CCC[C@@H](CN1CCC[C@H]1CN1C(N)=NC[C@H]1C(C)C)N1C[C@@H]([C@H](C)CC)N(CCCC2CCCC2)C1=N	PREPL inhibitor 58.7 (no result: PME-1 primary, LYPLA1 inh, Fam108B inh, LYPLA2 inh) | PREPL inh cf 54.3
Cc1ccc(OCC(=O)Nc2ccc(N3CCOCC3)cc2)cc1	PREPL inhibitor 44.9 | PREPL inh cf inactive
